Measured values taken from PubChem BioAssay.
For some assays here: Results with a measured potency or affinity are listed apart. Active and inactive are the calls of the source. Unless noted, cut-off not given; nearly all actives show IC50 up to about 0.91 µM.

These compounds were tested against Protein kinase 7 (PK7), Plasmodium falciparum 3D7 (PF3D7_0213400) (UniProt Q7YTF7) (assay: inhibition of Plasmodium PK7 catalytic activity – biochemical, TCAMS antimalarial set, Kinase-Glo luminescence (AID 1159587; call rule not given here)). Conditions: recombinant PfPK7, Kinase-Glo ATP depletion luminescence.
Sequence of Protein kinase 7 (PK7), Plasmodium falciparum 3D7 (PF3D7_0213400) (Q7YTF7 1-343): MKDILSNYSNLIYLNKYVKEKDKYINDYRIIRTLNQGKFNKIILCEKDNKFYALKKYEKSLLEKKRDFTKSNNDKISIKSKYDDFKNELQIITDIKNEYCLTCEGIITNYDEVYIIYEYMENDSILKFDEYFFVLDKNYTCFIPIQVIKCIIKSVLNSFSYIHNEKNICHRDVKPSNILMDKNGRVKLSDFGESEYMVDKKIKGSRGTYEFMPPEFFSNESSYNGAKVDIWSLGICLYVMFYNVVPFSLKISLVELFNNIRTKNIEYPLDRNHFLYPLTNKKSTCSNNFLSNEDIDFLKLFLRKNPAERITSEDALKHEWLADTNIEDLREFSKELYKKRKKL

outcome, inactive:
O=C(NCCCCN1CCN(c2ccc3c(c2)CCC3)CC1)c1ccc(NC(=O)c2ccc(Cl)cc2)cc1
O=C(NCc1cccnc1)C(c1cc2ccccc2o1)N1CCN(C(c2ccccc2)c2ccccc2)CC1 (stereo not given)
O=C(Nc1cccc(CN2CCCN(Cc3cccnc3)CC2)c1)c1ccc(Cl)c(Cl)c1
Cc1cc(N2CCN(C)CC2)nc2ccc(NC(=O)c3cccc(N(C)C)c3)cc12
COc1ccc2nc(-c3ccc(C(=O)NCCCN4CCN(c5cc(Cl)ccc5OC)CC4)cc3OC)[nH]c2c1
O=C(NCCN1Cc2ccccc2C1=O)c1ccc(Oc2ccc(C(=O)NCCN3Cc4ccccc4C3=O)cc2)cc1
CN(C)Cc1cccc(-c2ccc(NC(=O)c3ccc4c(=O)n(C5CCCCC5)cnc4c3)cc2)c1
COc1ccc(Br)cc1C1Nc2ccc3ccccc3c2C2=C1C(=O)CC(c1ccccc1)C2 (stereo not given)
COc1cccc(NC(=O)Nc2ccc(Nc3nc(C)cc(N4CCCC4)n3)cc2)c1
c1ccc(CN2CCC(NCc3ccc(-c4cccc(CNC5CCCC5)c4)cc3)CC2)cc1
Clc1cccc(Cl)c1CCNCC1CCN(CC2CCCCC2)CC1
Cc1c(Br)cc2[nH]c(-c3ccc(C(=O)NC4CCN(Cc5ccccc5)CC4)cc3)nc2c1C
CC(C)(C)c1ccc(NC(=O)N[C@@H]2CCN(c3ccnc4ccccc34)C2)cc1
C=Cc1sc(CNCCCNc2cc(=O)c3ccccc3[nH]2)c(C)c1Br
CC(=O)N(C)c1cccc(C(=O)Nc2ccc(-c3cccc(-c4nc5c(C)cccc5[nH]4)c3)cc2)c1
O=C(Nc1cccc(Cl)c1Cl)NC1CCN(Cc2cccc(O)c2)CC1
CC(=O)Nc1cccc(C(=O)Nc2cccc(-c3ccc(-c4nc5c(C)cccc5[nH]4)cc3)c2)c1
CCOC(=O)NC1=NC(C)(C)N(OCc2ccc(Cl)c(Cl)c2)C(NC(=O)OCC)=N1
Cc1ncc([N+](=O)[O-])n1CCOC(=O)NC(Nc1ccc(Br)cc1)C(Cl)(Cl)Cl (stereo not given)
O=S(=O)(Nc1cccc(CCN2CCCCC2CCN2CCCC2)c1)c1ccc(-c2ccccc2)cc1 (stereo not given)
COc1cc2nc(NCc3nc4ccccc4[nH]3)nc(N)c2cc1OC
CC(C)Sc1nc2c(c(=O)n1Cc1ccco1)C1(CCCC1)Cc1ccccc1-2
c1ccc(OCCCCN2CCCCC2)cc1
Cc1onc(-c2c(F)cccc2Cl)c1C(=O)Nc1ccccc1I
O=C(NCCc1ccc(Cl)c(Cl)c1)C1CCCN(C(=O)c2ccc(O)c(-c3ccc(Cl)c(Cl)c3)c2)C1 (stereo not given)
CCc1ccc(C(=O)NC(=O)c2ccccc2O)cc1
O=C(/C=C/c1ccc(Cl)c(Cl)c1)NCCCCCCN1CCN(C(=O)Nc2cc(F)cc(F)c2)CC1
CN(Cc1cccc(F)c1)C1CCN(c2cc(NC(=O)c3cccc(F)c3)ccn2)CC1
COc1ccc2ncc(C#N)c(CCN3C[C@H](CNCc4ccccc4)[C@H](O)C3)c2n1
N#Cc1ccc(N2CCN(C(=O)c3cccc(-c4noc(C(F)(F)F)n4)c3)CC2)nc1
CCCCN(CCCC)CCC(O)C(=Cc1ccc(Cl)cc1Cl)c1ccc(C(F)(F)F)cc1N (stereo not given)
CN1CCN(c2ccnc3ccc(NC(=O)Nc4cccc5c(-c6ccncc6)cccc45)cc23)CC1
COc1ccccc1C1CCN(C2CCC(NC(=O)c3cc(-c4ccc(Cl)cc4)cs3)CC2)CC1 (stereo not given)
NC(=O)c1ccc(-n2cnc3cc(F)ccc32)cc1OCc1ccccc1C(F)(F)F (tested in a mixture with another compound)
COc1cc2nc(N3CCC(CNC(=O)c4ccc(-c5ccc(C#N)cc5C)cc4)CC3)nc(N)c2cc1OC
O=C(Nc1cccc(CN2CCCN(Cc3cccc(O)c3)CC2)c1)c1ccc2ccccc2c1
COc1ccccc1Cn1ccnc1SCC(=O)Nc1cccc(C(F)(F)F)c1
c1ccc(CCNCc2ccc(-c3cccc(-c4nc5ccccc5[nH]4)c3)cc2)nc1
c1ccc(CNc2cc(-c3ccccn3)nc(-c3ccccn3)n2)cc1
CCCNCc1ccc(-c2ccc(CN(CCOC)C(=O)c3cnc(C)cn3)cc2)nc1

These compounds were tested against Calcium-dependent protein kinase 4 (Plasmodium falciparum (isolate 3D7)) (UniProt Q8IBS5) (assay: PfCDPK4 kinase inhibitors, biochemical, TCAMS library (AID 1159588)). Conditions: recombinant PfCDPK4, Kinase-Glo ATP depletion luminescence.
Sequence of Calcium-dependent protein kinase 4 (Plasmodium falciparum (isolate 3D7)) (Q8IBS5 whole entry, looked up): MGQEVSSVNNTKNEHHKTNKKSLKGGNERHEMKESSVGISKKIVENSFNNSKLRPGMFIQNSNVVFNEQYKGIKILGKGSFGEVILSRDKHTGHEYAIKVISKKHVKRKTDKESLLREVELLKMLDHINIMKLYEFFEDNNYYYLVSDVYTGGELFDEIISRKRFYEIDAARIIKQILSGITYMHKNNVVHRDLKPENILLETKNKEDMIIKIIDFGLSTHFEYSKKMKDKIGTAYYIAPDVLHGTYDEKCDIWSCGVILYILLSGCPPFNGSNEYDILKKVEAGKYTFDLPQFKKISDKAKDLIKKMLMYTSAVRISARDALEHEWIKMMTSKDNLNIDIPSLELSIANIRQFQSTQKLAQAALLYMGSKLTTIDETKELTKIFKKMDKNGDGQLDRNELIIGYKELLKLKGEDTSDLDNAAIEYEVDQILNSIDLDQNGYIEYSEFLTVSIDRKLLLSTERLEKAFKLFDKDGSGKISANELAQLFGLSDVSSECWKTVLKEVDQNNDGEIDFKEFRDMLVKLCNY

outcome, inactive:
O=C(NCCCCN1CCN(c2ccc3c(c2)CCC3)CC1)c1ccc(NC(=O)c2ccc(Cl)cc2)cc1
O=C(NCc1cccnc1)C(c1cc2ccccc2o1)N1CCN(C(c2ccccc2)c2ccccc2)CC1 (stereo not given)
O=C(Nc1cccc(CN2CCCN(Cc3cccnc3)CC2)c1)c1ccc(Cl)c(Cl)c1
Cc1cc(N2CCN(C)CC2)nc2ccc(NC(=O)c3cccc(N(C)C)c3)cc12
COc1ccc2nc(-c3ccc(C(=O)NCCCN4CCN(c5cc(Cl)ccc5OC)CC4)cc3OC)[nH]c2c1
O=C(NCCN1Cc2ccccc2C1=O)c1ccc(Oc2ccc(C(=O)NCCN3Cc4ccccc4C3=O)cc2)cc1
CN(C)Cc1cccc(-c2ccc(NC(=O)c3ccc4c(=O)n(C5CCCCC5)cnc4c3)cc2)c1
COc1ccc(Br)cc1C1Nc2ccc3ccccc3c2C2=C1C(=O)CC(c1ccccc1)C2 (stereo not given)
COc1cccc(NC(=O)Nc2ccc(Nc3nc(C)cc(N4CCCC4)n3)cc2)c1
c1ccc(CN2CCC(NCc3ccc(-c4cccc(CNC5CCCC5)c4)cc3)CC2)cc1
Clc1cccc(Cl)c1CCNCC1CCN(CC2CCCCC2)CC1
Cc1c(Br)cc2[nH]c(-c3ccc(C(=O)NC4CCN(Cc5ccccc5)CC4)cc3)nc2c1C
CC(C)(C)c1ccc(NC(=O)N[C@@H]2CCN(c3ccnc4ccccc34)C2)cc1
C=Cc1sc(CNCCCNc2cc(=O)c3ccccc3[nH]2)c(C)c1Br
CC(=O)N(C)c1cccc(C(=O)Nc2ccc(-c3cccc(-c4nc5c(C)cccc5[nH]4)c3)cc2)c1
O=C(Nc1cccc(Cl)c1Cl)NC1CCN(Cc2cccc(O)c2)CC1
CC(=O)Nc1cccc(C(=O)Nc2cccc(-c3ccc(-c4nc5c(C)cccc5[nH]4)cc3)c2)c1
CCOC(=O)NC1=NC(C)(C)N(OCc2ccc(Cl)c(Cl)c2)C(NC(=O)OCC)=N1
Cc1ncc([N+](=O)[O-])n1CCOC(=O)NC(Nc1ccc(Br)cc1)C(Cl)(Cl)Cl (stereo not given)
O=S(=O)(Nc1cccc(CCN2CCCCC2CCN2CCCC2)c1)c1ccc(-c2ccccc2)cc1 (stereo not given)
COc1cc2nc(NCc3nc4ccccc4[nH]3)nc(N)c2cc1OC
CC(C)Sc1nc2c(c(=O)n1Cc1ccco1)C1(CCCC1)Cc1ccccc1-2
c1ccc(OCCCCN2CCCCC2)cc1
Cc1onc(-c2c(F)cccc2Cl)c1C(=O)Nc1ccccc1I
O=C(NCCc1ccc(Cl)c(Cl)c1)C1CCCN(C(=O)c2ccc(O)c(-c3ccc(Cl)c(Cl)c3)c2)C1 (stereo not given)
CCc1ccc(C(=O)NC(=O)c2ccccc2O)cc1
O=C(/C=C/c1ccc(Cl)c(Cl)c1)NCCCCCCN1CCN(C(=O)Nc2cc(F)cc(F)c2)CC1
CN(Cc1cccc(F)c1)C1CCN(c2cc(NC(=O)c3cccc(F)c3)ccn2)CC1
COc1ccc2ncc(C#N)c(CCN3C[C@H](CNCc4ccccc4)[C@H](O)C3)c2n1
N#Cc1ccc(N2CCN(C(=O)c3cccc(-c4noc(C(F)(F)F)n4)c3)CC2)nc1
CCCCN(CCCC)CCC(O)C(=Cc1ccc(Cl)cc1Cl)c1ccc(C(F)(F)F)cc1N (stereo not given)
CN1CCN(c2ccnc3ccc(NC(=O)Nc4cccc5c(-c6ccncc6)cccc45)cc23)CC1
COc1ccccc1C1CCN(C2CCC(NC(=O)c3cc(-c4ccc(Cl)cc4)cs3)CC2)CC1 (stereo not given)
NC(=O)c1ccc(-n2cnc3cc(F)ccc32)cc1OCc1ccccc1C(F)(F)F (tested in a mixture with another compound)
COc1cc2nc(N3CCC(CNC(=O)c4ccc(-c5ccc(C#N)cc5C)cc4)CC3)nc(N)c2cc1OC
O=C(Nc1cccc(CN2CCCN(Cc3cccc(O)c3)CC2)c1)c1ccc2ccccc2c1
COc1ccccc1Cn1ccnc1SCC(=O)Nc1cccc(C(F)(F)F)c1
c1ccc(CCNCc2ccc(-c3cccc(-c4nc5ccccc5[nH]4)c3)cc2)nc1
c1ccc(CNc2cc(-c3ccccn3)nc(-c3ccccn3)n2)cc1
CCCNCc1ccc(-c2ccc(CN(CCOC)C(=O)c3cnc(C)cn3)cc2)nc1
